Source: PubChem
Vc quorum ag: inducers of Vibrio cholerae quorum light production without autoinducers; V. cholerae BH1578 lux reporter, luminescence, 6 h; activation, % at 18.7 µM; 350,000 tested, 0.16% active; AID 588436; in the data active = activation mostly above about 9.7%, no sharp cut-off
MazF activator: increases E. coli MazEF RNase cleavage of RNA; P0AE70; 350,000 tested, 0.32% active; activation, % at 20 µM; AID 504720; FAM/BHQ RNA-DNA oligo cleavage fluorescence, 5 h; in the data active = activation above about 50%
Target sequence (P0AE70 whole entry, looked up): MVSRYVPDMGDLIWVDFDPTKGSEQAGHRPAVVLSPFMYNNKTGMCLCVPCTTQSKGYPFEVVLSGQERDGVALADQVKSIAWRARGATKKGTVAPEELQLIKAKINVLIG
BJeLR viability: kills HRASV12-expressing BJeLR cells. AID 1554. BJeLR (HRASV12) viability, CellTiter-Glo ATP luminescence, 48 h. 300,000 tested, 0.17% active. inhibition, % (test concentration not listed); in the data active = inhibition above about 50%
SARS 3CLpro inh: SARS-CoV 3CLpro protease inhibition; inhibition, % at 6 µM; recombinant SARS-CoV 3CLpro, quenched FRET peptide cleavage; 290,000 tested, 0.14% active; in the data active = inhibition above about 12%
VHR inh abs: inhibitors of human VHR1 phosphatase (DUSP3). recombinant VHR phosphatase, pNPP absorbance. inhibition, % at 13.3 µM. AID 1654. 290,000 tested, 0.52% active. P51452; in the data active = inhibition above about 50%
Target sequence (P51452 whole entry, looked up): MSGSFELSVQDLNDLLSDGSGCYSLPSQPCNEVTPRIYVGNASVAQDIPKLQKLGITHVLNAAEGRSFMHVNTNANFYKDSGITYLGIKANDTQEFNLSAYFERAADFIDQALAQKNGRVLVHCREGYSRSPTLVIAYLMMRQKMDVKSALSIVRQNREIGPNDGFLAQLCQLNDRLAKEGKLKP
PfHsp40 rescue: restores yeast growth despite PfHsp40 toxicity; S. cerevisiae expressing PfHsp40, growth rescue, ATP luminescence; growth rescue, % at 12.5 µM; 340,000 tested, 0.68% active; AID 504582; in the data active = growth rescue above about 28%, passing the limit was not always enough;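 note: yeast W303a lacking pdr1 and pdr3 grown in galactose medium; growth measured after three days at 30 °C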
* = called active by the depositor. Hits are enriched below; roughly 1.7% of the tested compounds scored in any of these assays.

`O=C(C1CCN(S(=O)(=O)c2cccc3cccnc23)CC1)N1CCc2ccccc21` gave Vc quorum ag 8, MazF activator -2, BJeLR viability 9, SARS 3CLpro inh 1, VHR inh abs 55* and PfHsp40 rescue 0.
CCOC(=O)c1c(NC(=O)/C=C\C(=O)O)sc(C)c1-c1ccccc1 was read as Vc quorum ag 0, MazF activator 1, BJeLR viability 1, SARS 3CLpro inh 1, VHR inh abs 24 and PfHsp40 rescue 95*.
For Cc1ccc(-c2ccccc2NC(=O)CS(=O)CC(=O)Nc2ccc(C)c(Cl)c2)o1 (configuration not stated) the results were Vc quorum ag -1, MazF activator 385*, BJeLR viability -5, SARS 3CLpro inh 4, VHR inh abs -2 and PfHsp40 rescue 0.
Screening CC(=O)/C(C#N)=C1\NC(=O)C(Cc2ccccc2Cl)S1 (configuration not stated) returned Vc quorum ag inactive, MazF activator 12, BJeLR viability 21, SARS 3CLpro inh -5, VHR inh abs -1 and PfHsp40 rescue 39*.
Screening COC(=O)c1ccc(CN2CCCC(C(=O)Nc3cccc(-n4cccn4)c3)C2)cc1 (configuration not stated) returned Vc quorum ag 0, MazF activator -10, BJeLR viability 6, SARS 3CLpro inh -7, VHR inh abs 52* and PfHsp40 rescue -1.
COC(=O)CN1C(=O)S/C(=C/c2ccc(N3CCCCC3)o2)C1=O was read as Vc quorum ag 0, MazF activator 386*, BJeLR viability 1, SARS 3CLpro inh 4, VHR inh abs -3 and PfHsp40 rescue 0.
Screening CC(=O)N1CCC(=NNc2ncc(C(F)(F)F)cc2Cl)CC1 returned Vc quorum ag 0, MazF activator 2, BJeLR viability 0, SARS 3CLpro inh -1, VHR inh abs -5 and PfHsp40 rescue -1.
COc1ccc(C)cc1NC(=O)COC(=O)c1ccccc1SCC(=O)N1CCCC1 was read as Vc quorum ag -1, MazF activator -6, BJeLR viability 9 and PfHsp40 rescue 0.
For Cc1cccc(N2CCN(C(=S)Nc3ccc4nc(N5CCN(C)CC5)cc(C)c4c3)CC2)c1C the results were Vc quorum ag -1, MazF activator 35, BJeLR viability 71*, SARS 3CLpro inh -4, VHR inh abs -5 and PfHsp40 rescue 1.
For O=[N+]([O-])c1ccc(/C=C/c2ccc3cccc(O)c3n2)cc1 the results were Vc quorum ag inactive, MazF activator 92*, BJeLR viability -4, SARS 3CLpro inh 3, VHR inh abs 30 and PfHsp40 rescue 0.
O=C(C1CCC(CNS(=O)(=O)c2cccc3cccnc23)CC1)N1CCc2ccccc21 (configuration not stated) was read as Vc quorum ag 0, MazF activator 14, BJeLR viability -3, SARS 3CLpro inh 1, VHR inh abs 54* and PfHsp40 rescue 9.
`Cc1nc(NC(=O)c2cccc(-c3cc4ccccc4oc3=O)c2)ccc1Br` gave Vc quorum ag inactive, MazF activator 84*, BJeLR viability 7, SARS 3CLpro inh -2, VHR inh abs 33 and PfHsp40 rescue 0.
For COc1ccc(C(=O)NCCONC(=O)c2ccc(OC)cc2)cc1 the results were Vc quorum ag 0, MazF activator -2, BJeLR viability 13, SARS 3CLpro inh 0, VHR inh abs 0 and PfHsp40 rescue 0.
O=C(NCCCN1CCCC1)c1ccc2c(c1)N(Cc1cccc(Cl)c1)C(=O)c1ccccc1S2(=O)=O was read as Vc quorum ag inactive and MazF activator 25.
For Cc1ccccc1N1CCN(CC(=O)Nc2nc(C)c(C(=O)N(C)C)s2)CC1 the results were Vc quorum ag inactive, MazF activator 10, BJeLR viability -6, SARS 3CLpro inh -3, VHR inh abs -1 and PfHsp40 rescue 0.
Screening Cc1ccc(C(=O)NCCc2nnc3ccc(SCC(=O)N4CCCCC4)nn23)cc1 returned Vc quorum ag inactive, MazF activator 5, BJeLR viability 2, SARS 3CLpro inh 5, VHR inh abs 18 and PfHsp40 rescue -1.
`O=[N+]([O-])c1ccc(NC(=S)NCc2ccc(F)cc2)cc1` gave Vc quorum ag inactive, MazF activator 4, BJeLR viability -5, SARS 3CLpro inh 4, VHR inh abs 38 and PfHsp40 rescue 109*.
CCOC(=O)C1(C)CCN1C(=O)c1ccc(OC)c(C(F)(F)F)c1 (configuration not stated) was read as Vc quorum ag 3.
Cc1ccc([C@H]2C[C@@H](O)[C@H](n3cc(C4CC4)nn3)CN2CC2CCCCC2)cc1 was read as Vc quorum ag -1 and MazF activator 9.
Screening COc1ccc(CN2CCN(CCc3ccccc3)C(CCO)C2)c(Cl)c1OC (configuration not stated) returned Vc quorum ag -2, MazF activator 2, BJeLR viability 2, SARS 3CLpro inh 0, VHR inh abs 14 and PfHsp40 rescue 1.
Screening CCOC(=O)C1=NN(c2ccccc2)C(=O)/C1=C\c1ccc(N(C)C)cc1 returned Vc quorum ag -6, MazF activator -24, BJeLR viability -4, SARS 3CLpro inh 0, VHR inh abs 10 and PfHsp40 rescue 81*.
Screening COc1ccc(C(C(=O)NC2CCCCC2)N(C(=O)c2ccco2)c2ccccc2C(C)=O)cc1 (configuration not stated) returned Vc quorum ag inactive, MazF activator -3, BJeLR viability -2, SARS 3CLpro inh 8, VHR inh abs -5 and PfHsp40 rescue 0.
O=c1cc2c(nn1Cc1cccc(Cl)c1)-c1ccccc1CC2 was read as Vc quorum ag inactive, MazF activator -4, BJeLR viability 0, SARS 3CLpro inh -1, VHR inh abs 11 and PfHsp40 rescue 47*.
For COc1ccc(C(O)c2nc(-c3cncnc3)cs2)cc1 (configuration not stated) the results were Vc quorum ag 0.
Screening COc1ccccc1N1CCN(C(=O)c2nn(C)c3c2CS(=O)(=O)c2ccccc2-3)CC1 returned Vc quorum ag 1, MazF activator 3, BJeLR viability -1, SARS 3CLpro inh -1, VHR inh abs 50* and PfHsp40 rescue 1.
For CCOC(=O)c1c(/N=C/C2C(=O)CCCC2=O)sc2c1CCCC2 the results were Vc quorum ag 0, MazF activator 9, BJeLR viability 1, SARS 3CLpro inh 0, VHR inh abs -6 and PfHsp40 rescue -2.
`CCOC(=O)[C@@H]1[C@H]2COc3ccccc3[C@H]2N2C(=O)N(c3cccc(C)c3)C(=O)[C@]12C` gave Vc quorum ag -1, MazF activator 4 and PfHsp40 rescue 5.
Screening CCN1C(=O)c2cccc3c(NC(=O)c4ccc5c(c4)OCCO5)ccc1c23 returned Vc quorum ag inactive, MazF activator 95*, BJeLR viability -10, SARS 3CLpro inh -7, VHR inh abs 22 and PfHsp40 rescue 1.
`N/C(=N\OC(=O)CSc1ccccc1)c1ccccn1` gave Vc quorum ag inactive, MazF activator -15, BJeLR viability 1, SARS 3CLpro inh 8, VHR inh abs -8 and PfHsp40 rescue 0.
For O=C(O)c1cc(-c2ccc3c(c2)OCCO3)n[nH]1 the results were Vc quorum ag inactive, MazF activator 6, BJeLR viability -4, SARS 3CLpro inh -1, VHR inh abs 16 and PfHsp40 rescue 0.
CCOc1ccc(S(=O)(=O)NN=C(C)c2cccnc2)cc1 was read as Vc quorum ag 2, MazF activator 4 and PfHsp40 rescue 0.
